# Laboratory results as given in PubChem BioAssay (EPA / NIEHS).
# Records with an inconclusive call do not appear. The source made the active and inactive calls. Rule for the calls, unless noted: active = hit-call score of the fitted dose curve at least 0.9, where 1 is the maximum; inconclusive = response in the unintended direction; inactive = score below 0.9.
# Assays:
# [1] = read-out: Cellular tumor antigen p53 (Homo sapiens) (UniProt P04637); assay: LTEA_HepaRG_TP53: Life Technologies and Expression Analysis (LTEA) Assay for Tumor Protein P53 (TP53) using HepaRG (AID 2283537; active = hit-call score of the fitted dose curve at least 0.9, where 1 is the maximum; inactive = score below 0.9); conditions: mRNA level, 48 h; actives raise or lower the signal
# How it was run: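 TP53 transcript measured by qRT-PCR, normalized to three housekeeping genes, after 48 h treatment of human HepaRG cultures with chemicals from 100 uM downward in half-log steps (0.5% DMSO vehicle, serum-free induction medium). Up- or down-regulation fitted against DMSO.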
# [2] = read-out: UDP glucuronosyltransferase (UGT1A1), UGT1A1 (gene 54658); assay: LTEA_HepaRG_UGT1A1: Life Technologies and Expression Analysis (LTEA) Assay for UDP glucuronosyltransferase (UGT1A1) using HepaRG (AID 2283538; active = hit-call score of the fitted dose curve at least 0.9, where 1 is the maximum; inactive = score below 0.9); conditions: mRNA level, 48 h; actives raise or lower the signal
# How it was run: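 Readout is UGT1A1 transcript level by qRT-PCR, normalized to three housekeeping genes, after 48 h chemical treatment of HepaRG cells. Concentrations ran from 100 uM down in half-log steps with 0.5% DMSO, and gain or loss relative to DMSO was fitted.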
# [3] = read-out: UDP glucuronosyltransferase (UGT1A6), UGT1A6 (gene 54578); assay: LTEA_HepaRG_UGT1A6: Life Technologies and Expression Analysis (LTEA) Assay for UDP glucuronosyltransferase (UGT1A6) using HepaRG (AID 2283539; active = hit-call score of the fitted dose curve at least 0.9, where 1 is the maximum; inactive = score below 0.9); conditions: mRNA level, 48 h; actives raise or lower the signal
# How it was run: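 Expression was quantified by TaqMan qRT-PCR on Fluidigm arrays with ACTB/GAPDH/POLR2A normalization and bidirectional fitting against 0.5% DMSO. HepaRG cells (~100,000/well) were treated in duplicate for 48 h at eight half-log concentrations up to 100 uM in serum-free induction medium.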
# [4] = read-out: X-box binding protein 1 (XBP1), XBP1 (gene 7494); assay: LTEA_HepaRG_XBP1: Life Technologies and Expression Analysis (LTEA) Assay for X-box binding protein 1 (XBP1) using HepaRG (AID 2283540; active = hit-call score of the fitted dose curve at least 0.9, where 1 is the maximum; inactive = score below 0.9); conditions: mRNA level, 48 h; actives raise or lower the signal
# How it was run: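 XBP1 transcript by qRT-PCR (housekeeping-normalized: ACTB, GAPDH, POLR2A) after 48 h chemical treatment of HepaRG cells, 8-point half-log series topping at 100 uM, vehicle 0.5% DMSO. Gain and loss of signal fitted relative to DMSO.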
# [5] = LTEA_HepaRG_LDH_cytotoxicity: Cytotoxicity Assessment in the Life Technologies and Expression Analysis (LTEA) Assay (AID 2283563)
# How it was run: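 LDH release into culture medium read after 48 h chemical treatment of HepaRG cells. Duplicate wells, eight-point half-log series topping at 100 uM, 0.5% DMSO vehicle and baseline.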
# [6] = ATG_XTT_Cytotoxicity: Cytotoxicity Assessment in the Attagene TRANS-FACTORIAL HepG2 Assay (AID 2283584)
# How it was run: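 Viability endpoint from XTT after 24 h chemical exposure of reporter-transfected human HepG2 liver cells; signal loss fitted relative to DMSO negative control.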
# [7] = TOX21_p53_BLA_p2_viability: Viability Assessment in the Tox21 HCT-116 p53 Agonism Beta-lactamase Assay, Phase 2 (AID 2283591);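 note: compound exposure lasted 16 h at 37 °C; actives lower the ATP signal meaning cytotoxicity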
# How it was run: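 HCT-116 p53-bla cells (4000/well) rested 5 h at 37C, then received compounds in DMSO (217-fold dilution) for 16 h at 37C, 5% CO2. After the CCF4 read, CellTiter-Glo was added; ATP luminescence was read after 30 min at room temperature.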
# [8] = target: Cellular tumor antigen p53 (Homo sapiens) (UniProt P04637); assay: TOX21_p53_BLA_p2_ratio: Tox21 HCT-116 p53 Agonism Beta-lactamase Assay, Ratio, Phase 2 (AID 2283592)
# How it was run: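 Gain-of-signal p53 agonism was scored from the beta-lactamase FRET ratio (460/530 nm, 405 nm excitation) in HCT116 cells treated 16 h at 37C, 5% CO2, with DMSO serving as negative control and baseline.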
# [9] = TOX21_p53_BLA_p3_viability: Viability Assessment in the Tox21 HCT-116 p53 Agonism Beta-lactamase Assay, Phase 3 (AID 2283593);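 note: cells exposed to compound for 16 h before reading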
# How it was run: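 HCT-116 cells (4000/well) rested 5 h at 37C, then got DMSO compounds by pin tool (217-fold dilution) for 16 h at 37C, 5% CO2. After the bla read, CellTiter-Glo was added and luminescence read at 30 min, room temperature.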
# [10] = target: Cellular tumor antigen p53 (Homo sapiens) (UniProt P04637); assay: TOX21_p53_BLA_p3_ratio: Tox21 HCT-116 p53 Agonism Beta-lactamase Assay, Ratio, Phase 3 (AID 2283596)
# How it was run: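 HCT116 p53-bla cells (4000/well) given compound in DMSO (217-fold dilution) after 5 h, incubated 16 h at 37C. CCF4-AM substrate 2 h at room temperature; 460/530 nm emission ratio, gain fitted against DMSO.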
# [11] = TOX21_p53_BLA_p4_viability: Viability Assessment in the Tox21 HCT-116 p53 Agonism Beta-lactamase Assay, Phase 4 (AID 2283597);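 note: hits lower the luminescence signal meaning cytotoxicity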
# How it was run: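 Following a 16 h exposure at 37C, the treated HCT116 wells were first read for the FRET ratio. They were then lysed with CellTiter-Glo, and ATP luminescence was recorded after 30 min at room temperature.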
# [12] = target: Cellular tumor antigen p53 (Homo sapiens) (UniProt P04637); assay: TOX21_p53_BLA_p5_ratio: Tox21 HCT-116 p53 Agonism Beta-lactamase Assay, Ratio, Phase 5 (AID 2283599)
# How it was run: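 HCT-116 cells carrying a p53-inducible beta-lactamase reporter were seeded at 4000 cells/well and dosed after 5 h with compound in DMSO (217-fold dilution). After 16 h at 37C, CCF4-AM substrate was added for 2 h, and the 460/530 nm emission ratio was scored as gain-of-signal versus DMSO.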
# [13] = TOX21_p53_BLA_p5_viability: Viability Assessment in the Tox21 HCT-116 p53 Agonism Beta-lactamase Assay, Phase 5 (AID 2283600)
# How it was run: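 After the 460/530 nm beta-lactamase measurement, the wells received an ATP-detection luciferase reagent; signal was read 30 min later at RT. Compound treatment lasted 16 h on cells pre-incubated 5 h post-seeding.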
# [14] = target: Cellular tumor antigen p53 (Homo sapiens) (UniProt P04637); assay: TOX21_p53_BLA_p4_ratio: Tox21 HCT-116 p53 Agonism Beta-lactamase Assay, Ratio, Phase 4 (AID 2283601)
# How it was run: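 HCT116 cells carrying an inducible beta-lactamase reporter were plated at 4000 cells/well, rested 5 h, then exposed to compounds in DMSO (217-fold dilution) for 16 h at 37C. CCF4-AM substrate was loaded 2 h at room temperature; 460/530 nm emission ratio scored gain-of-signal versus DMSO.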
# [15] = Tanguay_ZF_120hpf_YSE_legacy: (Legacy) Oregon State University Tanguay Lab 120 Hour Post-fertilization zebrafish Assay for Yolk Sac Edema (AID 2283634);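 for AC50: actives raise the incidence of yolk sac edema above the DMSO baseline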
# How it was run: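 Presence or absence of yolk sac edema was recorded at 120 hpf in surviving larvae. These were wild-type Tropical 5D embryos, chorion removed at 4 hpf, held in static exposure at 28C from 6 hpf with 0.64% DMSO vehicle.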
# [16] = Tanguay_ZF_120hpf_AXIS_legacy: (Legacy) Oregon State University Tanguay Lab 120 Hour Post-fertilization zebrafish Assay for Body Axis Malformation (AID 2283635);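 for AC50: potency for an increased fraction of larvae scored with body axis malformation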
# How it was run: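 Binary scoring of axis defects at 120 hpf under brightfield, fitted positive versus DMSO. Tropical 5D embryos, chorion removed by pronase at 4 hpf, were singly exposed in sealed, dark plates at 28C from 6 hpf; DMSO 0.64% final.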
# [17] = Tanguay_ZF_120hpf_EYE_legacy: (Legacy) Oregon State University Tanguay Lab 120 Hour Post-fertilization zebrafish Assay for Eye Malformation (AID 2283636);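 note: binary presence or absence of eye malformation scored by brightfield in 120 hpf larvae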
# How it was run: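 Dechorionated wild-type Tropical 5D zebrafish embryos were exposed statically from 6 hpf, one per well, to 120 hpf at 28C in sealed, foil-covered plates with 0.64% DMSO. Eye malformation was scored present/absent by brightfield microscopy against DMSO controls.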
# [18] = Tanguay_ZF_120hpf_SNOU_legacy: (Legacy) Oregon State University Tanguay Lab 120 Hour Post-fertilization zebrafish Assay for Snout Malformation (AID 2283637)
# How it was run: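 Tropical 5D wild-type zebrafish embryos, dechorionated with pronase at 4 hpf, were exposed singly from 6 hpf to 120 hpf statically at 28C in 0.64% DMSO. Snout malformation was scored present/absent by brightfield microscopy, fitted against DMSO.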
# [19] = Tanguay_ZF_120hpf_JAW_legacy: (Legacy) Oregon State University Tanguay Lab 120 Hour Post-fertilization zebrafish Assay for Jaw Malformation (AID 2283638);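 for AC50: active means more embryos with jaw malformation than DMSO controls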
# How it was run: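 Binary jaw-malformation call at 120 hpf by brightfield microscopy. Embryos (Tropical 5D strain, chorion removed at 4 hpf) were dosed statically at 6 hpf, one per well, at 28C with 0.64% DMSO. Embryos that died were not scored.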
# [20] = Tanguay_ZF_120hpf_MORT_legacy: (Legacy) Oregon State University Tanguay Lab 120 Hour Post-fertilization zebrafish Assay for Mortality (AID 2283633)
# How it was run: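 Static waterborne exposure from 6 to 120 hpf at 28C of single dechorionated wild-type (5D) embryos per well, 0.64% DMSO final. Death recorded present/absent by brightfield at 24 and 120 hpf.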
# Sequence of Cellular tumor antigen p53 (Homo sapiens) (P04637 whole entry, looked up): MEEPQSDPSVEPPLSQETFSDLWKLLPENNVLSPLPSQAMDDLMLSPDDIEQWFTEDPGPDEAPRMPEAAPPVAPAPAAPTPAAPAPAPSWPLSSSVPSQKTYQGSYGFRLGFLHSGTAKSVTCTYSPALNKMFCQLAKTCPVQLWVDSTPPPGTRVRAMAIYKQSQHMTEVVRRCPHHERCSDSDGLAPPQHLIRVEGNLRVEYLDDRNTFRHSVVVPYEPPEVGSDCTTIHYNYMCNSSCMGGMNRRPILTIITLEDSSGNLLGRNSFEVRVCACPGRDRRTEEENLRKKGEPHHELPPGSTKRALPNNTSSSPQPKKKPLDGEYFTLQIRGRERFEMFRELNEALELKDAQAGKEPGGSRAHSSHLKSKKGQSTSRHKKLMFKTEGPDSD
compound,measurement,setting,value
CCC(C)(C)C(=O)O[C@H]1C[C@@H](C)C=C2C=C[C@H](C)[C@H](CC[C@@H]3C[C@@H](O)CC(=O)O3)[C@H]21,outcome,[1],inactive
same,outcome,[2],inactive
same,outcome,[3],inactive
same,outcome,[4],inactive
same,outcome,[5],inactive
same,outcome,[6],inactive
same,outcome,[7],inactive
same,outcome,[8],inactive
same,AC50,[9],75700 nM (active)
same,outcome,[10],inactive
same,AC50,[11],46100 nM (active)
same,outcome,[12],inactive
same,outcome,[13],inactive
same,outcome,[14],inactive
same,AC50,[15],649 nM (active)
same,AC50,[16],671 nM (active)
same,AC50,[17],737 nM (active)
same,AC50,[18],796 nM (active)
same,AC50,[19],766 nM (active)
O=C(O)c1cccc(N(Cc2cccnc2)c2ccc(OC(F)F)c(OC(F)F)c2)c1,outcome,[1],inactive
same,AC50,[2],25000 nM (active)
same,outcome,[3],inactive
same,outcome,[4],inactive
same,outcome,[5],inactive
same,outcome,[6],inactive
same,outcome,[7],inactive
same,outcome,[8],inactive
same,outcome,[9],inactive
same,outcome,[11],inactive
same,outcome,[12],inactive
same,outcome,[14],inactive
same,outcome,[20],inactive
same,outcome,[16],inactive
same,outcome,[17],inactive
same,outcome,[18],inactive
same,outcome,[19],inactive
CCOC(=O)CC(CC(=O)OCC)(OC(C)=O)C(=O)OCC,outcome,[1],inactive
same,outcome,[2],inactive
same,outcome,[3],inactive
same,outcome,[4],inactive
same,outcome,[5],inactive
same,outcome,[6],inactive
same,outcome,[8],inactive
same,outcome,[9],inactive
same,outcome,[13],inactive
same,outcome,[20],inactive
same,outcome,[16],inactive
same,outcome,[17],inactive
same,outcome,[19],inactive
CC(C)(O)c1coc(S(=O)(=O)NC(=O)Nc2c3c(cc4c2CCC4)CCC3)c1,outcome,[1],inactive
same,AC50,[2],21500 nM (active)
same,outcome,[3],inactive
same,outcome,[4],inactive
same,outcome,[5],inactive
same,outcome,[7],inactive
same,outcome,[8],inactive
same,outcome,[9],inactive
same,outcome,[10],inactive
same,outcome,[11],inactive
same,outcome,[12],inactive
same,outcome,[13],inactive
same,outcome,[14],inactive
same,outcome,[20],inactive
same,outcome,[15],inactive
same,outcome,[16],inactive
same,outcome,[17],inactive
same,outcome,[19],inactive
CC(O)CN(CCN(CC(C)O)CC(C)O)CC(C)O (stereo not drawn),outcome,[1],inactive
same,outcome,[2],inactive
same,outcome,[3],inactive
same,outcome,[4],inactive
same,outcome,[5],inactive
same,outcome,[6],inactive
same,outcome,[7],inactive
same,outcome,[8],inactive
same,outcome,[11],inactive
same,outcome,[12],inactive
same,outcome,[13],inactive
same,outcome,[14],inactive
same,outcome,[15],inactive
same,outcome,[16],inactive
same,outcome,[17],inactive
same,outcome,[18],inactive
CC(C)=CCC/C(C)=C\CO,outcome,[1],inactive
same,outcome,[2],inactive
same,outcome,[3],inactive
same,outcome,[4],inactive
same,outcome,[5],inactive
same,outcome,[6],inactive
same,outcome,[7],inactive
same,outcome,[8],inactive
same,outcome,[9],inactive
same,outcome,[11],inactive
same,outcome,[14],inactive
same,outcome,[17],inactive
same,outcome,[19],inactive
Cc1ccc(C)c(O)c1,outcome,[1],inactive
same,outcome,[2],inactive
same,outcome,[3],inactive
same,outcome,[4],inactive
same,outcome,[5],inactive
same,outcome,[6],inactive
same,outcome,[8],inactive
same,outcome,[9],inactive
same,outcome,[10],inactive
same,outcome,[12],inactive
same,outcome,[13],inactive
same,outcome,[14],inactive
same,outcome,[20],inactive
same,outcome,[15],inactive
same,outcome,[16],inactive
same,outcome,[17],inactive
same,outcome,[19],inactive
